Compound activity as filed in PubChem.
KB-V1 MDR tox – KB-V1 MDR subline cytotoxicity. KB-V1 MDR cells viability, CellTiter-Glo, 72 h. Potency, µM (series often up to 46.1 µM), hits mostly cytotoxic. 3.4% of 400,000 active. AID 1347076; note: % is set by controls: 0 for no effect and ±100 for the full control effect; nearly all actives have a fitted effect of over 60% in size
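Readout: CellTiter-Glo luminescence, 10 min after addition. Cells: KB-V1 MDR subline, 72 h at 37 degrees C with compound. Analysis: corrected, normalized data fitted to concentration-effect curves.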
HT1080 IDH1KD tx – toxicity to HT-1080 IDH1 knockdown cells (counter line); HT-1080 IDH1 knockdown viability, ATP luminescence, 48 h; Potency, µM (doses to about 46.1 µM), for inactives: at the highest dose activity, negative = toxicity, actives largely listed as cytotoxic; 2% of 360,000 active; AID 686971;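 note: 0% = DMSO wells and -100% = cell-free medium wells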
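Viability of IDH1-knockdown HT-1080 fibrosarcoma cells was assessed by CellTiter-Glo after 48 h at 37 °C with titrated compound; concentration-effect curves were classified by fit quality and response size.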
KB-3-1 cytotox – kills parental KB-3-1 adenocarcinoma cells. Potency, µM (doses to about 46.1 µM), actives largely listed as cytotoxic. 1.4% of 400,000 active. KB-3-1 viability, CellTiter-Glo ATP luminescence, 72 h; note: % is set by controls: 0 for no effect and ±100 for the full control effect; nearly all actives have a fitted effect of over 60% in size
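Parental KB-3-1 viability, qHTS format: 72 h compound exposure, 37 °C; CellTiter-Glo; media-only wells and DMSO plates as controls; concentration-effect fits on corrected data.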
SW480 rerep – inducers of DNA re-replication in SW480 colon cancer cells; 1.8% of 340,000 active; Potency, µM (highest dose often 46.1 µM), inactives show at the top dose re-replication activation, hits mostly activators; SW480 DNA re-replication, Hoechst DNA content imaging, 48 h; note: % of control where 0% means no effect; nearly all actives have a fitted effect of over 55% in size
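Compounds, transferred as 23 nL by pin tool, were incubated with cells for 48 hr; DNA content per nucleus was then quantified by Hoechst staining and fluorescence plate imaging.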
HT1080-NT tox – kills 2HG-producing HT-1080-NT fibrosarcoma cells; HT-1080-NT fibrosarcoma viability, CellTiter-Glo ATP luminescence, 48 h; Potency, µM (top dose mostly 46.1 µM), without a hit: top-dose activity, negative = less viability, most hits filed as cytotoxic; 1.6% of 360,000 active; AID 686970;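 note: NT is the 2HG producing partner of a matched IDH1 knockdown line; 0% = DMSO-treated cells and -100% = media-only wells without cells; nearly all actives have a fitted effect of over 55% in size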
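Fibrosarcoma NT cells, 750 per well in 5% FBS RPMI, were exposed to compound for 48 hours. Viability: CellTiter-Glo luminescence.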
MCF10A rerep – induces DNA re-replication in MCF 10a normal breast cells | MCF 10A DNA re-replication, Hoechst nuclear intensity, 48 h | Potency, µM (highest dose often 46.1 µM), for the others: at the top dose activity, positive = re-replication, usual class: activators | 2.9% of 350,000 active | AID 624296; note: % of control where 0% means no effect; nearly all actives have a fitted effect of over 50% in size
* marks the source's active call; other numbers are inactive results; [ ] = remark or other dose. This is a sample that favours compounds with a hit; in the whole collection about 8% have one here. Calls come from the whole dose curve; as a rule, active = well fitted curve in the direction sought with a large enough effect; inconclusive = small, poorly fitted or top-dose-only effect, or another doubt; inactive = no such curve, though single readings can be large; an effect the other way counts as inactive or inconclusive. Potency is the fitted concentration of half-maximal effect.

What do the screens show for `CSc1ncc2c(n1)-c1ccccc1N(Cc1ccccc1)S2(=O)=O`?
KB-V1 MDR tox: inactive; KB-3-1 cytotox: inactive

How did C=CCSc1nc(-c2ccc(OC)cc2)c(C#N)c(=O)n1CC=C do in these assays?
KB-V1 MDR tox: inactive; HT1080 IDH1KD tx: inconclusive; KB-3-1 cytotox: inactive; SW480 rerep: -2.2%; HT1080-NT tox: -33.3%; MCF10A rerep: 20.6µM*

Results for CC(C)NC(=O)Cn1ccc2cc(S(=O)(=O)N3CCCCCC3)ccc21 ?
KB-V1 MDR tox: inactive; KB-3-1 cytotox: inactive

How did O=[N+]([O-])c1cc(C(F)(F)F)ccc1NCCCCNS(=O)(=O)c1ccc(Cl)cc1 do in these assays?
KB-V1 MDR tox: 20.6µM*; HT1080 IDH1KD tx: inconclusive; KB-3-1 cytotox: inconclusive; SW480 rerep: inconclusive; HT1080-NT tox: inconclusive; MCF10A rerep: 15.7%

Results for CCOC(=O)Cc1csc(NC(=O)/C=C/c2ccc(Br)o2)n1 ?
KB-V1 MDR tox: 14.6µM*; HT1080 IDH1KD tx: -5.2%; KB-3-1 cytotox: inactive; SW480 rerep: 26.6%; HT1080-NT tox: -21.5%; MCF10A rerep: inconclusive

Results for CCn1c(=O)n(CC)c2cc(S(=O)(=O)N3CCC(c4ccccc4)CC3)ccc21 ?
KB-V1 MDR tox: 23.1µM*; HT1080 IDH1KD tx: -23.6%; KB-3-1 cytotox: inactive; SW480 rerep: -1.7%; HT1080-NT tox: inconclusive; MCF10A rerep: -4.5%

Results for O=C(Nc1cc(OC(=O)C(F)(F)F)c2nonc2c1OC(=O)C(F)(F)F)C(F)(F)F ?
KB-V1 MDR tox: inactive; KB-3-1 cytotox: inconclusive

What do the screens show for `COc1cccc(Cn2c(C)c(CNCc3ccccc3Cl)c(C(=O)O)c2C)c1`?
KB-V1 MDR tox: inactive; KB-3-1 cytotox: inactive

Results for COCCCNC(=O)CCC(=O)N1Cc2ccccc2Oc2ncccc21 ?
KB-V1 MDR tox: inactive; KB-3-1 cytotox: inactive

Results for Cc1ccc(C(=O)Nc2cc3ccccc3oc2=O)cc1 ?
KB-V1 MDR tox: 4.11µM*; HT1080 IDH1KD tx: -16.2%; KB-3-1 cytotox: 3.26µM*; SW480 rerep: 2.91µM*; HT1080-NT tox: -26.8%; MCF10A rerep: 18.4µM*

Results for COc1ccccc1S(=O)(=O)Cc1ccc(C(=O)N2CCN(c3cc(Cl)ccc3C)CC2)o1 ?
KB-V1 MDR tox: 18.4µM*; KB-3-1 cytotox: inconclusive

How did COc1ccc(CC(=O)N2CCc3cc(OC)c(OC)cc3C2COc2ccc(OC)cc2)cc1 (centres undefined) do in these assays?
KB-V1 MDR tox: inconclusive; KB-3-1 cytotox: inactive

How did CCCOc1ccc(C(=O)Nc2cccc(-c3nc4ccccc4[nH]3)c2)cc1 do in these assays?
KB-V1 MDR tox: 20.6µM*; KB-3-1 cytotox: inconclusive

What do the screens show for `Cc1ccc2sc(N(CCCN(C)C)C(=O)c3ccc(S(=O)(=O)N4CCc5ccccc5C4)cc3)nc2c1C`?
KB-V1 MDR tox: inactive; HT1080 IDH1KD tx: inconclusive; KB-3-1 cytotox: inactive; SW480 rerep: 3.66µM*; HT1080-NT tox: 20.6µM*; MCF10A rerep: inconclusive

What do the screens show for `CCOC(=O)c1ccc(NC(=O)c2csnn2)cc1`?
KB-V1 MDR tox: inactive; KB-3-1 cytotox: inactive

Results for O=S(=O)(O)c1cc(O)c2c(N=Nc3ccc(Nc4ccccc4)c4c(S(=O)(=O)O)cccc34)cc(S(=O)(=O)O)cc2c1 ?
SW480 rerep: -1.4%; MCF10A rerep: -12.2%

How did O=[N+]([O-])c1c(NCCCO)cc(Sc2ccc(Cl)cc2)c2nonc12 do in these assays?
KB-V1 MDR tox: inactive; HT1080 IDH1KD tx: -1.6%; KB-3-1 cytotox: inconclusive; SW480 rerep: -29.6%; HT1080-NT tox: 2.1%; MCF10A rerep: 13µM*

How did Cc1cc(NC(=O)CSc2nc(-c3cccs3)cc(C(F)(F)F)n2)no1 do in these assays?
KB-V1 MDR tox: 1.03µM*; HT1080 IDH1KD tx: 0.501µM*; KB-3-1 cytotox: 1.64µM*; SW480 rerep: 2.2%; HT1080-NT tox: 0.794µM*; MCF10A rerep: -5.6%

How did CCOc1ccccc1NC(=O)Cn1c(=O)n(Cc2ccccc2)c(=O)c2c(C)c(C)sc21 do in these assays?
KB-V1 MDR tox: inactive; KB-3-1 cytotox: inactive

Results for CS(=O)c1nc(-c2ccc(Br)cc2)cc(-c2ccccc2)c1C#N (centres undefined) ?
KB-V1 MDR tox: inconclusive; HT1080 IDH1KD tx: 3.55µM*; KB-3-1 cytotox: inconclusive; SW480 rerep: 1.8%; HT1080-NT tox: 5.62µM*; MCF10A rerep: 16.4%

How did COc1ccccc1CNc1cc(C)nc2nc(-c3ccc(C)cc3)nn12 do in these assays?
KB-V1 MDR tox: inconclusive; KB-3-1 cytotox: inactive

How did CCc1ccc(NC(=O)C(C)n2nnc3sc(-c4ccccc4)cc3c2=O)cc1 (centres undefined) do in these assays?
KB-V1 MDR tox: inactive; KB-3-1 cytotox: inactive

How did CCOC(=O)c1[nH]c(C)c(C(=O)Nc2ccccc2F)c1C do in these assays?
KB-V1 MDR tox: 3.66µM*; HT1080 IDH1KD tx: inconclusive; KB-3-1 cytotox: 2.31µM*; SW480 rerep: 8.2µM*; HT1080-NT tox: inconclusive; MCF10A rerep: 7.31µM*

How did CCc1ccc(NC(=O)Cn2c(=O)n(CC3CCCO3)c(=O)c3cc(OC)c(OC)cc32)cc1 (centres undefined) do in these assays?
KB-V1 MDR tox: inactive; KB-3-1 cytotox: inactive

What do the screens show for `Cc1ccc(C(=O)c2oc3ccccc3c2NC(=O)COc2ccc(C(C)(C)C)cc2)cc1`?
KB-V1 MDR tox: inactive; KB-3-1 cytotox: inactive

Results for Cc1ccc(-c2nn(-c3ccccc3)cc2CN(Cc2ccccc2)C(=O)c2ccco2)o1 ?
KB-V1 MDR tox: inconclusive; HT1080 IDH1KD tx: inconclusive; KB-3-1 cytotox: inconclusive; SW480 rerep: inconclusive; HT1080-NT tox: inconclusive; MCF10A rerep: 16.4µM*

How did O=S(=O)(Nc1ccc(Br)cc1)c1cccc(NS(=O)(=O)c2cccs2)c1 do in these assays?
KB-V1 MDR tox: inactive; HT1080 IDH1KD tx: -11.0%; KB-3-1 cytotox: inactive; SW480 rerep: -6.4%; HT1080-NT tox: -1.2%; MCF10A rerep: 7.31µM*

How did Nc1c(C(=O)C2CC2)sc2nc3c(cc12)CCC3 do in these assays?
KB-V1 MDR tox: inactive; HT1080 IDH1KD tx: 8.6%; KB-3-1 cytotox: inactive; SW480 rerep: inconclusive; HT1080-NT tox: 12.0%; MCF10A rerep: 14.6µM*
